Screening data: PubChem, National Center for Advancing Translational Sciences (NCATS)
HP1b chromo inh = HTS for Inhibitors of HP1-beta Chromodomain Interactions with Methylated Histone Tails; Chromobox protein homolog 1 (Homo sapiens), P83916; AID 540317, 2011; AlphaScreen HP1-beta / biotin-H3K9me3 peptide binding; 390,000 compounds, 0.56% hits; Potency, µM (titrated, usually from 114 µM), inactives show at the highest dose activity change, negative = inhibition, usual class: inhibitors; note: nearly all actives have a fitted effect of over 70% in size
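AlphaScreen: HP1-beta (50 nM) preformed 30 min with biotin-H3(1-18)K9me3 peptide (50 nM) in PBS pH 7.4, 0.01% Tween-20. Compound added for 30 min at RT, then streptavidin donor/nickel chelate acceptor beads (10 ug/mL) for 30 min.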
BAZ2B block = qHTS Assay for Inhibitors of BAZ2B; AID 504333, 2011; Potency, µM (series often up to 114 µM), for inactives: at the highest dose activity change, negative = inhibition, most hits filed as inhibitors; AlphaScreen BAZ2B-H3K14Ac peptide displacement; Bromodomain adjacent to zinc finger domain protein 2B (Homo sapiens), Q9UIF8; 360,000 compounds, 4.4% hits; note: % is set by controls: 0 for no effect and ±100 for the full control effect; nearly all actives have a fitted effect of over 60% in size
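Multi-concentration screen (max 110 uM) measuring displacement of acetylated histone H3 peptide from BAZ2B by AlphaScreen, using 50 nM protein, 50 nM peptide and 10 ug/mL streptavidin donor plus Ni-chelate acceptor beads.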
JMJD2A Tudor inh = qHTS Assay for Inhibitors of JMJD2A-Tudor Domain; Lysine-specific demethylase 4A (Homo sapiens), O75164; AlphaScreen JMJD2A-Tudor / H3K4me3 peptide binding; Potency, µM (top dose mostly 114 µM), without a hit: at the top dose activity change, negative = inhibition, most hits filed as inhibitors; 390,000 compounds, 4.4% hits; note: % is set by controls: 0 for no effect and ±100 for the full control effect; nearly all actives have a fitted effect of over 50% in size
G9a block = qHTS Assay for Inhibitors of Histone Lysine Methyltransferase G9a; Histone-lysine N-methyltransferase EHMT2 (Homo sapiens), Q96KQ7; G9a H3K9 monomethylation, AlphaScreen, 2 h; Potency, µM (doses to about 102 µM), without a hit: at the top dose activity, negative = inhibition, actives largely listed as inhibitors; 350,000 compounds, 8.8% hits; note: % is set by controls: 0 for no effect and ±100 for the full control effect; nearly all actives have a fitted effect of over 75% in size
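AlphaScreen read-out: biotin-H3K9 peptide (500 nM) methylation by 20 nM enzyme with 20 uM SAM, 2 h at room temperature after 15 min compound preincubation; anti-monomethyl H3K9 antibody plus donor/acceptor beads, 10 min dark.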
PLK1 PBD inh = qHTS for Inhibitors of PLK1-PDB (polo-like kinase 1 - polo-box domain): Primary Screen; Serine/threonine-protein kinase PLK1 (Homo sapiens), P53350; Plk1 PBD binding of FITC phosphopeptide, fluorescence polarization; Potency, µM, inactives show max response, negative = inhibition, hits mostly inhibitors; 360,000 compounds, 2.8% hits; AID 720504, 2013; note: series mostly up to about 57 µM; % is set by controls: 0 for no effect and ±100 for the full control effect; nearly all actives have a fitted effect of over 65% in size
Sfp PPTase inh = qHTS Assay for Inhibitors of Bacillus subtilis Sfp phosphopantetheinyl transferase (PPTase); Potency, µM, for inactives: largest response in the series, negative = inhibition, most hits filed as inhibitors; 4'-phosphopantetheinyl transferase ffp (Bacillus subtilis), Q9F4F7; Biochemical Sfp PPTase activity, qHTS; 310,000 compounds, 3.5% hits;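 note: the enzyme is Sfp with the accession as filed and its product quenches rhodamine fluorescence; 0% = enzyme reaction without inhibitor and -100% = no enzyme wells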
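After 15 min at room temperature with compound, 15 nM Sfp received 5 uM rhodamine-CoA plus 12.5 uM BHQ-2-ybbR (50 mM Hepes pH 7.6, 10 mM MgCl2). Rate came from the fluorescence difference over 30 min, ex 525/em 598 nm.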
Numbers without * were called inactive; ? = inconclusive; nt = no result shown; [ ] = dose if it differs, or a comment. Most compounds without a hit are left out; they make up all but 12% or so of the library. Calls come from the whole dose curve; as a rule, active = well fitted curve in the direction sought with a large enough effect; inconclusive = small, poorly fitted or top-dose-only effect, or another doubt; inactive = no such curve, though single readings can be large; an effect the other way counts as inactive or inconclusive. Potency is the fitted concentration of half-maximal effect.

SMILES	HP1b chromo inh	BAZ2B block	JMJD2A Tudor inh	G9a block	PLK1 PBD inh	Sfp PPTase inh
C[C@@H](C(=O)O)c1cccc(C(=O)c2ccccc2)c1	nt	nt	nt	-2%[12.7 µM]	nt	43%
Cc1ccc(/C=C/C(=O)c2ccccc2)cc1	nt	67%	62%	1%[12.7 µM]	-12%	-4%
CCc1ccc(CN2CCC(n3nccc3NC(=O)c3ccccc3OC)CC2)o1	nt	nt	nt	nt	2%	nt
CC(=O)N1c2ccc(S(=O)(=O)NCC3CCC(C(=O)N4CCCC(C)C4)CC3)cc2CC1C (centres undefined)	9%	-32%	?	62%	21µM*	21%
CCCNS(=O)(=O)c1ccc(CCC(=O)NCc2ccco2)cc1	-26%	-6%	?	-39%[12.7 µM]	30µM*	?
CC(C)(C)N=C1C([N+](=O)[O-])=CC=C2C1=NC1(CCCCC1)N2O	25µM*	5.6µM*	6.3µM*	3.5µM*	-10%	?
Cc1ccc(S(=O)(=O)N2CCCC2C(=O)Nc2nc3c(s2)CCCC3)cc1 (centres undefined)	-5%	?	-24%	45µM*	0%	0%
CN1CCN(S(=O)(=O)c2ccc(N3CCc4ccccc4C3)nc2)CC1	-16%	-38%	8.9µM*	-31%	7.5µM*	11%
CCOC(=O)C1=C(CN2CCN(c3ccc(OC)cc3)CC2)NC(=O)NC1c1ccc(Cl)cc1 (centres undefined)	?	nt	13µM*	7.9µM*	nt	nt
CCOC(=O)c1ccc(NC(=O)CSc2nnc(-c3ccncc3)n2-c2ccccc2)cc1	29%	4%	-28%	-16%[59 µM]	nt	nt
O=C(CCNC(=O)c1ccco1)Nc1ccc(Cl)cc1	-5%	0%	?	12%[0.0925 µM]	30µM*	-3%
CCOc1ccc(-n2cc(C(=O)NC(C)C)c3cc(OC)c(OC)cc3c2=O)cc1	-12%	0%	20µM*	-40%	24µM*	12%
OCc1cc(CO)c(O)c(CCc2ccccc2)n1	63%	-7%	-4%	-21%	-2%	4%
CC(Sc1nnc(NC2CCCCC2)s1)C(=O)Nc1ccc2c(c1)C(=O)c1ccccc1C2=O (centres undefined)	-17%	-36%	?	3.5µM*	?	6%
COc1ccc(CCC(=O)Nc2cccc(Cl)c2)cc1	43%	15%	1%	18%[59 µM]	-4%	6%
O=C1c2ccccc2NC(c2ccc(Br)o2)N1O (centres undefined)	15%	-36%	79µM*	-40%[2.33 µM]	nt	nt
COc1ccc(C(=O)Nc2ccc3nc4c(c(Nc5ccc(OC)c(OC)c5)c3c2)CCCC4)c(OC)c1	-20%	?	?	-20%[59 µM]	nt	nt
CCOC(=O)c1ccc(CN(Cc2ccccc2C)S(=O)(=O)c2ccc(F)c(C(=O)Nc3cccc(OC)c3)c2)cc1	17%	6%	-14%	-3%[59 µM]	nt	nt
CNc1nc(N)c([N+](=O)[O-])c(Nc2ccccc2OC)n1	12%	0%	-11%	19%	-3%	-2%
Oc1[nH]c2ccccc2c1N=Nc1c(F)c(F)c(Cl)c(F)c1F	52%	-7%	-1%	-3%	-4%	18%
CC(=O)OCC1OC(Oc2cc(OC(C)=O)c3c(=O)cc(-c4ccc(OC(C)=O)cc4)oc3c2)[C@@H](OC(C)=O)C(OC(C)=O)C1OC(C)=O (some centres undefined)	nt	nt	nt	nt	nt	26%
Cc1c(Cl)cccc1NC(=O)CC1NCCNC1=O (centres undefined)	34%	6%	-6%	7%[12.7 µM]	2%	11%
COC(=O)c1[nH]c(C)c(/C(O)=C2\C(=O)C(=O)N(CCN(C)C)C2c2ccccc2OC)c1C (centres undefined)	18%	-34%	45µM*	?	-15%	15%
O=C1c2cc(O)cc(O)c2OC[C@@H]1c1ccc(O)c(O)c1	nt	nt	nt	nt	nt	-11%
CC(=O)C(Sc1ccc2nnc(-c3ccc(F)cc3)n2n1)C(C)=O	44%	?	?	18µM*	-8%	10%
SMILES	HP1b chromo inh	BAZ2B block	JMJD2A Tudor inh	G9a block	PLK1 PBD inh	Sfp PPTase inh
O=S(=O)(c1ccc(Cl)cc1)N1CCN(c2nc(-c3cccc(Br)c3)nc3ccccc23)CC1	21%	nt	-21%	nt	nt	nt
COc1ccc(OCCCNCCc2ccccc2)cc1	27%	-25%	-10%	4%[12.7 µM]	-11%	7%
Cc1ccc(SCCCCN2CCOCC2)cc1	26%	-5%	-19%	-27%	-13%	-1%
COc1ccc(NC(=O)/C=C/c2ccc(Br)o2)cn1	?	?	?	?	?	25µM*
COc1ccc(N2CCN(C(=O)c3ccc(Cl)c(S(=O)(=O)N4CCOCC4)c3)CC2)cc1	1%	nt	-22%	nt	2%	nt
COc1cc(C(=O)N/N=C/c2ccccn2)cc(OC)c1OC	4%	25µM*	-23%	-2%	5%	56µM*
O=C1CCC(=O)c2ccc3c4c(ccc1c24)CC3	15%	nt	-26%	nt	-7%	nt
CCN1CCC(N(Cc2ccc(F)cc2)C(=O)Nc2cc(Cl)ccc2C(=O)OC)CC1	13%	-26%	-16%	2%[59 µM]	nt	nt
CCOC(=O)C1CCN(Cc2cccc(Oc3ccc(Cl)cc3)c2)CC1	-30%	?	28µM*	?	7%	-26%
COc1ccc(CNC(=O)CN2C(=O)CSc3ccc(S(=O)(=O)N4CCC(C)CC4)cc32)cc1	-6%	-1%	-27%	-11%[59 µM]	nt	nt
CCOC(=O)Nc1sc(=S)n(C)c1C	-7%	9%	-9%	13µM*	-23%	16µM*
